Screening results: PubChem, National Center for Advancing Translational Sciences (NCATS)
In the library only some 2.4% were active in any assay of this set; here they are far more common.
FUS yeast rescue – rescues growth of FUS-expressing yeast. S. cerevisiae FUS-expressing, growth rescue, OD600, 24 h. Potency, µM (titrated, usually from 76.6 µM), most hits filed as activators. actives 0.24% (n = 390,000); further: nearly all actives have a fitted effect of over 55% in size
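Restored growth of FUS-toxic S. cerevisiae, read as 600 nm absorbance after 24 h at 30C in galactose medium (starting OD 0.005). Controls CP55940 and DMSO.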
AT treatment – potential ataxia-telangiectasia treatments restoring KAP-1 phosphorylation; F2112 A-T fibroblasts, KAP-1 phosphorylation AlphaLISA; neocarzinostatin DNA damage 30 min before lysis; Potency, µM (doses to about 57.5 µM), most hits filed as activators; actives 0.19% (n = 320,000); AID 485349; further: nearly all actives have a fitted effect of over 45% in size
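hTERT-immortalized A-T patient fibroblasts (F2112), 500 cells/well in OPTI-MEM, 1% FBS, got compounds for 60 min, then NCS for 30 min at 37C. Lysates were then assayed for phospho-KAP-1 by AlphaLISA (anti-pKAP1 donor, anti-KAP1 acceptor beads), 6 hr at 25C.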
aSyn rescue – inhibitors of alpha-synuclein toxicity in yeast; actives 0.14% (n = 370,000); Yeast expressing alpha-synuclein, growth rescue, BacTiter-Glo, 24 h; Potency, µM (doses to about 46.1 µM), actives largely listed as activators; further: nearly all actives have a fitted effect of over 65% in size
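Rescue of yeast growth: cells expressing toxic alpha-synuclein, induced in galactose at OD600 0.02, incubated with compound 24 h at 30 C. ATP luminescence quantified growth; inhibitors of toxicity appear as activators.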
TDP-43 yeast inh – inhibitors of TDP-43 toxicity in yeast. TDP-43 expressing yeast growth rescue, BacTiter-Glo, 24 h. Potency, µM (series often up to 46.1 µM), usual class: activators. actives 1.8% (n = 410,000). AID 652104; further: nearly all actives have a fitted effect of over 50% in size
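Luminescence from BacTiter-Glo reports growth of TDP-43-expressing yeast after 24 hr at 30 deg C with compound. Cells were raffinose-pregrown to mid-log, then seeded in galactose medium at OD600=0.02.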
Mito fusion yeast – mitochondrial division inhibition or fusion activation | actives 0.23% (n = 320,000) | Potency, µM (doses to about 46.1 µM), actives largely listed as activators | S. cerevisiae fusion-defective mutant growth rescue, CellTiterGlo 48 h; further: nearly all actives have a fitted effect of over 45% in size
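S. cerevisiae fusion-defective temperature-sensitive mutants (e.g. fzo1-1, mgm1-5) grown 48 h at 37C in YPEG (ethanol/glycerol non-fermentable) medium with 23 nl compound per well; growth rescue read as CellTiterGlo luminescence.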
Abeta rescue – A-beta toxicity reversal in yeast; yeast expressing A-beta42, growth rescue, OD600, 48 h; response scale: 0% DMSO, 100% iron-clioquinol control; actives 0.063% (n = 410,000); Potency, µM (top dose mostly 46.1 µM), usual class: activators; further: nearly all actives have a fitted effect of over 55% in size
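Yeast A-beta toxicity model in growth medium with pinned compounds, 48 h at 30 C; growth read as absorbance at 600 nm. Normalized to FeCl3/clioquinol equimolar mix (positive) and DMSO (negative).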
Hits are given with their value; 0 = inactive; ? = inconclusive; - = not tested or not shown; ! = a repeat was not active; [ ] = remark or other dose. The call rests on the fitted dose curve; in most records, active means well fitted curve in the direction sought with a large enough effect; inconclusive means small, poorly fitted or top-dose-only effect, or another doubt; inactive means no such curve, though single readings can be large; an effect the other way counts as inactive or inconclusive.

SMILES	FUS yeast rescue	AT treatment	aSyn rescue	TDP-43 yeast inh	Mito fusion yeast	Abeta rescue
CN(C(=O)CSc1nc2ccc(NC(=O)COc3ccccc3Cl)cc2s1)c1ccccc1	0	-	-	0	-	0
O=C(Nc1cccc(S(=O)(=O)N2CCCCC2)c1)[C@@H]1CCCN1S(=O)(=O)c1ccccc1C(F)(F)F	25µM	-	0	0	-	0
COC(=O)[C@@]12CCCCN1[C@H](c1ccc(-c3ccc(F)cc3)c(OC)c1)[C@@H]1C(=O)N(C)C(=O)[C@@H]12	0	0	?	15.8µM	?	0
OC(c1cccc(Cl)c1)c1nc(-c2cc3ccccc3o2)cs1 (stereo not drawn)	0	-	0	35µM	-	0
CC(C)(C)NC(=O)C(c1cccnc1)N(C(=O)c1cnc[nH]1)c1ccc(C(C)(C)C)cc1 (stereo not drawn)	0	-	-	-	-	-
CCOC(=O)C1CCN(C(=O)C(C)(C)NC(=O)Nc2ccc3c(c2)CCC3)CC1	0	-	-	-	-	-
CCOC(=O)Cn1cc(CN2C(C(=O)OC)CN(CCO)CCS2(=O)=O)nn1 (stereo not drawn)	0	-	-	-	-	-
COc1ccc(Cl)cc1NC(=O)CCc1ccccc1	0	0	0	8.91µM	0	0
Cc1coc2c(C)c3oc(=O)cc(-c4ccccc4)c3cc12	0	-	0	0	-	0
Cc1cc(C)c(Cn2cnc(-c3ccc([N+](=O)[O-])cc3)c2)c(C)c1	0	0	0	0	0	0
COc1ccc2c(c1)-c1nc(NC(=O)c3cccc(Br)c3)sc1CC2	0	-	-	0	-	0
COC(=O)c1sc(Nc2ccccc2)nc1C	0	0	0	13µM	0	0
CC(=O)OC[C@@H]1CN(Cc2cccc(C(F)(F)F)c2)C[C@H](n2cnc3c(NCc4ccco4)ncnc32)O1	?	-	0	11.2µM	-	0
CC(C)(C)Cc1c(-c2cccc(Cl)c2)nc2ccc(Cl)cn12	0	-	0	0	-	0
Cc1ccccc1CSc1nnc(-c2ccncc2)o1	0	0	0	14µM	0	0
O=[N+]([O-])c1ccc(Nc2nc(N/N=C/c3cccc(F)c3)nc(N3CCCC3)n2)cc1	?	0	0	?	15.8µM	0
CCOC(=O)[C@@H]1[C@H]2COc3ccccc3[C@H]2N2C(=O)N(c3ccc(Cl)cc3)C(=O)[C@]12C	?	0	0	35µM	0	0
Cc1ccc(NS(=O)(=O)c2cc(C(=O)NCCSc3ccc(C)cc3)ccc2C)cc1	0	0	0	0	0	0
COc1cc2c(cc1OC)CN(C1CC(=O)N(c3c(C)cccc3C)C1=O)CC2 (stereo not drawn)	0	0	0	14.1µM	0	0
COc1nc(-c2ccccc2)c2cc(C)ccc2n1	0	0	0	13µM	0	0
O=C(N/N=C/c1c[nH]c2ccc(Br)cc12)c1ccn(Cc2ccc(Cl)cc2Cl)n1	28µM	0	0	0	0	0
COc1ccc2c(c1)C(=O)CC(c1ccc(OC)c(OC)c1)O2 (stereo not drawn)	0	0	0	0	0	0
COC(=O)C1=C(C)N(c2cc(Cl)cc(Cl)c2)C(=O)C1	0	0	0	18µM	0	0
CCOC(=O)[C@]12CCCCC/C=C\1N(CCc1ccc(Cl)cc1)C(=O)[C@H]2CC(=O)NCCCOC	0	-	-	-	-	-
Cc1cc(C(=O)COc2cccnc2[N+](=O)[O-])c(C)n1Cc1cccs1	0	0	0	0	0	0
SMILES	FUS yeast rescue	AT treatment	aSyn rescue	TDP-43 yeast inh	Mito fusion yeast	Abeta rescue
Cc1ccc(NC(=O)CSc2nc3ccccc3nc2N2CCOCC2)cc1	32µM!	0	0	?	0	0
CCOc1ccccc1CNC(=O)c1cnn(-c2ccc(C)cc2)c1-n1cccc1	0	-	-	0	-	0
Cc1cccc(/C=C/c2onc(C)c2[N+](=O)[O-])n1	0	-	?	13µM	-	0
Cc1ccc2c(c1)C(CS(=O)(=O)NCc1ccccc1)NC2 (stereo not drawn)	0	-	-	-	-	-
CCC1=C(c2ccc(C)cc2)S(=O)(=O)N=C1N1CCC(C(=O)NCc2ccc(N(C)C)cc2)CC1	0	-	-	0[9.22 µM]	-	0
COc1ccc(CCNc2ncnc3c2c(-c2ccccc2)cn3-c2ccc(Cl)cc2)cc1OC	14µM	-	-	?	-	0
O=C1ON=C(c2ccccc2)/C1=C/c1ccc(O)c(O)c1	0	0	5.01µM	?	0	0
CCOc1ccc(OCC)c(NS(=O)(=O)c2ccc(-c3coc(C)n3)cc2)c1	0	-	-	?	-	0
COC(=O)c1cc(C(=O)OCC(=O)Nc2ccccc2OC(F)F)cc([N+](=O)[O-])c1	0	0	0	22µM	0	0
CCC(C)[C@@H](NC(=O)OC(C)(C)C)c1nnc(S(=O)(=O)Cc2cccc(C)c2)o1 (stereo partly drawn)	0	0	0	7.9µM	0	0
CCOC(=O)C1CCN(C(=O)CCc2c(C)nc3cc(-c4ccccc4)nn3c2C)CC1	0	0	0	18µM	0	0
COc1ccccc1C(=O)NCCSCc1c(F)cccc1Cl	0	0	0	0	0	0
Cn1cc(C(=O)CCl)c2ccccc21	0	0[11.5 µM]	0	15.8µM	0	0
CSc1nc2ccc(NS(=O)(=O)c3c(Cl)cccc3Cl)cc2s1	-	0	0	10µM	0	0
COc1cc(C(O)c2nc(-c3cc4ccccc4o3)cs2)ccc1F (stereo not drawn)	0	-	0	0	-	?
Cc1c(C(=O)NCCSCc2c(F)cccc2Cl)cnn1-c1ccc(Cl)cc1	0	0	0	20µM	0	0
COc1cnc(-c2ccccn2)nc1Oc1ccc(F)cc1F	0	0	0	0	0	22.4µM
CC(Sc1nc2ccccc2s1)C(=O)Nc1nnc(C(C)C)s1 (stereo not drawn)	0	0	0	25.1µM	0	0
COc1ccc(C=O)cc1COc1ccc(F)cc1F	0	0	0	0	0	0
COc1ccc(NC(=O)CSc2nncn3c2cc2occc23)c(OC)c1	0	-	-	0	-	0
CO[C@H]1CC[C@@]2(C)[C@@H](CC[C@@H]3[C@@H]2CC[C@@]2(C)[C@H]3C[C@H](C(=O)O)O[C@]23CCCO3)C1	0	0	0	16µM	-	0
COc1ccc(CCNC(=O)Nc2ccc(F)cc2F)cc1OC	0	10µM	0	0	0	0
Cn1nc(-c2ccccc2)c(C(=O)Nc2ccc(Cl)cc2)c1Cl	0	0	0	3.16µM	0	0
Cc1csc(Nc2ccc(Cl)cc2)n1	0	0	0	15.8µM	0	?
CN(C)c1ccc(C=Nc2ccccc2C(N)=O)cc1	0	0	0	11.2µM	0	0
O=C(NCCCN1CCN(c2ccc(F)cc2)CC1)NCc1ccccc1	0	-	-	-	-	-
COc1ccc(C(=O)/C=C2/C(=O)Nc3ccccc32)c(OC)c1	0	0	0	11µM	0	0
O=C(O)CSc1nc2ccccc2nc1N1CCCCC1	0	-	-	20µM	-	0
CC(C)CCSc1nc(N)c(C#N)cc1C#N	0	0	0	0	11µM	0
CC(=O)c1cc(C#N)c(SCCC(C)C)nc1C	0	0	0	?	?	0
